The text below walks through data of article PMC12864922, “TDP-43 directly inhibits mRNA accumulation in neurites through modulation of mRNA stability”.

The full ranking holds about 9,900 sequences; the median of “r (bound/input frequency ratio)” is about 0.7, and the highest 2% start at about 6.5. For the sample, the highest values were picked, then their nearest neighbours and some sequences at random.

Sequences and labels used below:
B1: ENSMUSG00000029636.74|Wasf3 (ssRNA)
RNA: GGGAGUUCUACAGUCCGACGAUCGCUUCGAUAUCCGCAUGCUACCCACGUCAGCUCUCUGCAAGAUCACUGGCUGUGUGUCUCAGUGAUGUCUUCCAACCAGUGGGUGAUACGUUUUCCUGUUUCUUCCCUUUGCAAAUUGAAUUCCAGGUAGAUAUGGUUGUAGAGGGGAAAGUUUAACAAAUCAGAAUGAAAUGUUUGUCUGUUUGCACACUGGGCCUGGUGGCCUCCAAGGAAAUGUGUACGAUCGUUUGCUUUCUCUAUCUUGGCGCUUGCAACCGAGAGCGGCCAUUUUUAUGAGGGGCUCUUGCGGUCGCACUAGUGUGGAAUUCUCGGGUGUCAAGG
B2: ENSMUSG00000004113.257|Cacna1b|213:217 (ssRNA)
RNA: GGGAGUUCUACAGUCCGACGAUCGCUUCGAUAUCCGCAUGCUAGAUGCUGAAGAGUGCAAAACGCUAGCAAAGAAGAGGCUGGGGUUAGAGGAAGAAGCCCGCACUGGCCGUGUUACAAGAAACUGGCAGGAAGGAAAUGGCCCUGGAACAGGCCAGGUGCCUAGAGCUAAGUCAGGCCCCUGGCUUAGCACUAGAAAAAAUAAAACCUCAUGGCUGCUUUGCAAAGGGAAAACCCAUGCUCAGGAAGGUGUUCACACACCACAGAUAGCUGGGAGGCCACGAGAGAAAGGUUGCACACAGACCUCUUGCGGUCGCACUAGUGUGGAAUUCUCGGGUGUCAAGG
B3: ENSMUSG00000028439.88|Fam219a (ssRNA)
RNA: GGGAGUUCUACAGUCCGACGAUCGCUUCGAUAUCCGCAUGCUAGGAAAGGGGUUUUGAGAAGAAAAGGAUCCAAGCAAUGGGGGCAGUUCUCACACCUCAGAGCCCCUCUCCCCAAACCCUGUGCCAGCCCAUAUACCUAUUUGUGUUUUCCCCUCAUCUCCAGAUGGGAAGCCUGGCAGCGCUGUCCAAAGGGAUACUGUCUCUCCAUUAGAUAACUCCUUCCACUGUCUCCCUCCCCCGCUUUCUUACUUUCUGAGGGUUGGGAAGGUAAGAUGGGCCUUAGAGAGAAGCCAGGUUUGGGGCUCUUGCGGUCGCACUAGUGUGGAAUUCUCGGGUGUCAAGG
B4: ENSMUSG00000031028.91|Tub (ssRNA)
RNA: GGGAGUUCUACAGUCCGACGAUCGCUUCGAUAUCCGCAUGCUACAAGCUGUAUGUAGAAAAAGCUCUGGUGGUCAGCAGAAAGCACUCCCACUUCAAAAGGGCCCAUUAGGCCCAAAGGGGGUUAGGAGUGGUAGGGAUAGGUGCGUGGCAGGUCCCUGCUAGGAUUGCAGGGGCCUGGCCAUGUGUAUUAGCUGGAGGCUUAGAAUGCUAGCUCAUUUGUUGCUACAGAUUUGCCCAGUGCUUGCACACGUAAGAACCCAGCUCUCAAGGCCAAAUAUCUGAGUGGAUGGGGAUGAUAGGAGCUCUUGCGGUCGCACUAGUGUGGAAUUCUCGGGUGUCAAGG
B5: ENSMUSG00000031028.31|Tub|122:126 (ssRNA)
RNA: GGGAGUUCUACAGUCCGACGAUCGCUUCGAUAUCCGCAUGCUACUGCCUGCCAAGACAGCCCUGCCUACCCUCUGUUCAUAGGCCCUCUAUGGGCUUUCUGGCCUUACCAACCAGAGACUGGCUGCUCUGCCUCUGCUGCUGAAGCAGGGGGGACAGCAAAUGGCAUACACAGGAGAAGAAUAUUUCUGUGCCCCAAGGUCAACACACAUGCCCAGUCCUGGGUCAGUCCCCUGCUGCAGUGGUGUUAUCACACCGGAAAGCCUCUUCACCUGGAGGUACAGAGGGAGAGGAAGCACAAGCCUCUCUUGCGGUCGCACUAGUGUGGAAUUCUCGGGUGUCAAGG
B6: ENSMUSG00000042529.154|Kcnj12 (ssRNA)
RNA: GGGAGUUCUACAGUCCGACGAUCGCUUCGAUAUCCGCAUGCUAAACACCAGAGUGGGUGCUUCUUAGAAAAGGACACUCAGGAAAUUAGUAUGGGGUCUGGGUCCCACAUCCCCAGGAAGUGGGUCAGCCCCACGUCCCCCGCUGGACUCACAGCUUGAGUUGUGCCUUAGAGACUCUGGUUGUCUGGCUUCCGUCAUUUCUGGUUUUCUCAGACUUGUUUAAUCUUUCCCUACUGCCCUAAGUCCACUCAUGAAGCUCCCCAGGCCCUUCUGAGAUUGCAGAGGCUGCUUGCUCAUAGCCAUCUCUUGCGGUCGCACUAGUGUGGAAUUCUCGGGUGUCAAGG
B7: ENSMUSG00000061578.1390|Ksr2|74:78;177:181 (ssRNA)
RNA: GGGAGUUCUACAGUCCGACGAUCGCUUCGAUAUCCGCAUGCUACUUUGUAAAUGAUUCUGUUGCCUUUUUCUAAACACAAAGUAUAUAUACCUAUAAAUGCUAUAUAUAUUAUAUAACACAAUAUACAUAAAGACUACUUCUUGUACAGCCCUCCACGGACCUCAGGCCCACUGUUUUCUCCAUGUCUGUCUGUACUGACUGUUGCAGAAUGAGCUGAUCAUACAUCUUGAUUCUCCAUUUUCCUUCUGGACCACAUGUCUCUUCCUUUUCCUUUUUAGAUCUGUCUUGCUCUCUGUCUCUCUCUCUUGCGGUCGCACUAGUGUGGAAUUCUCGGGUGUCAAGG
B8: ENSMUSG00000022095.44|Fam160b2 (ssRNA)
RNA: GGGAGUUCUACAGUCCGACGAUCGCUUCGAUAUCCGCAUGCUACUGGCUCCUAAGGCAGUGGUAUUCUUGGAGCCUUUUAGAGGAGCUAGAGGAUGGCCAGUGAGCGCCUAGAUGCUGCCCUGCAUGUGUUGCGUGACUAUCUCUGCUAUAUUGUGACCAGGGCCACAACAUGAGACAACUCCAGGGGCCAGGGAGAUGAACUGCUGUCUUUGAGGCUGGCUAAAAAAACAAUCCAGUCCAGAGAGAUGGGGAGGGGGGGAGCAAGAACCCUGUCUGUUACAUUAGGUAUCAUGGAAGCUGCUCUCUUGCGGUCGCACUAGUGUGGAAUUCUCGGGUGUCAAGG
B9: ENSMUSG00000029636.316|Wasf3 (ssRNA)
RNA: GGGAGUUCUACAGUCCGACGAUCGCUUCGAUAUCCGCAUGCUAUGGCAAAACUUUUUUUGGUAAGGUCCUUAUGCUCUCAGGGUGGAGGGAAGACAUUAAAGCUACGCAGCCAUUGUCAGGAUUUUUUCUACUGAUGUCACAUCAGAAUAUAACUAGUGGCUCCUUACUCACAAAUGUUCACGAGCUUCUCCGUUGUCACUUGUCCUGUAGUUUUGCCAACAAGUUAAUUUUAGUUUGAUUUUAUAGCUAGAGAGAAAGCUUUUGCCCGUUGCAUUCUGUAACCUUCAAAAGAAUGAGAAACGCUCUUGCGGUCGCACUAGUGUGGAAUUCUCGGGUGUCAAGG
B10: ENSMUSG00000061578.330|Ksr2|114:118 (ssRNA)
RNA: GGGAGUUCUACAGUCCGACGAUCGCUUCGAUAUCCGCAUGCUACUCCAAGGAAGCCAGGGGAGGGGGACUCCUCAGGAAGGAGUGACCAGUCACCUGCCUCCCAGGGUUCUGCCUUGCCCUUAAGCUAGGGUCCUUCAAGCAUCCACAGACUUAGACACACGUGGUAACAUGCUUGUAAUCCUGGCACUCUGGAGGCUGAGGCAGGAGGAUAACAAGUCUAGACUAUAUAUGAUUUCUGAGGGUCUGUUAGUGAAUAAGUACCUGGAUGACAUGGGACAAGUCCCAGCCUUCCCUGCUCCUGCCUCUUGCGGUCGCACUAGUGUGGAAUUCUCGGGUGUCAAGG
B11: ENSMUSG00000061578.809|Ksr2 (ssRNA)
RNA: GGGAGUUCUACAGUCCGACGAUCGCUUCGAUAUCCGCAUGCUACUUUGCCUCUACUAGAUGAUCUUGCAUCUGUCUUUGUGGGACUCUUUUUAUGAGGAACCAGUCCUGUUGAAUCGGGGUGCUCUGUAUUAGUUAUUUUUGUAACUUGUGAUUGUAACCAAAUGCCCGAUAGAAACAGCAUUCUGGCUCACAGUUUCAAAGGGCUCAGUCCAUAGCUGCCUGACUCUGUGUUUCUAGGCCUUUCUUGAGGCAAGUGUUCAUCAUGAUAGUGUGAGGGUGAGGAGGAGUUUCUUCAUGGCAAACUCUUGCGGUCGCACUAGUGUGGAAUUCUCGGGUGUCAAGG
B12: ENSMUSG00000034801.220|Sos2 (ssRNA)
RNA: GGGAGUUCUACAGUCCGACGAUCGCUUCGAUAUCCGCAUGCUAAUUUGACUAAUUUGUAAGUCUGGAACAAAAGUGUCUUAUGGCAUAAGAACCAACUGCCAUUGUCAAACCUAUUAACUGUCUUUAAUCUCGUGUUAACUGAAAUUUUUGAAAAGUUUUUCCAGAUUAGUAAUAUUUAAACAGAAAAUACUUUAAAAAGCUUUAUUAAAUUUUUUAAUCAGGAUAAAGCUUUGCCAUUUGGAUACUAUCAUUCAAAGUGAUCAAGGUAUGUAUGUUAUGCUGAUAGUGCAGUAGCAGCCAUUCUCUUGCGGUCGCACUAGUGUGGAAUUCUCGGGUGUCAAGG
B13: ENSMUSG00000031028.102|Tub (ssRNA)
RNA: GGGAGUUCUACAGUCCGACGAUCGCUUCGAUAUCCGCAUGCUAGGCCCAAAGGGGGUUAGGAGUGGUAGGGAUAGGUGCGUGGCAGGUCCCUGCUAGGAUUGCAGGGGCCUGGCCAUGUGUAUUAGCUGGAGGCUUAGAAUGCUAGCUCAUUUGUUGCUACAGAUUUGCCCAGUGCUUGCACACGUAAGAACCCAGCUCUCAAGGCCAAAUAUCUGAGUGGAUGGGGAUGAUAGGAGUCAUCCAGUAGACUCCCUACAUCAGGGCUCUCAGCAGCCCCAGCACAACACCUAUGACACACACACCUCUUGCGGUCGCACUAGUGUGGAAUUCUCGGGUGUCAAGG

TDP-43, sequence (Q13148 whole entry): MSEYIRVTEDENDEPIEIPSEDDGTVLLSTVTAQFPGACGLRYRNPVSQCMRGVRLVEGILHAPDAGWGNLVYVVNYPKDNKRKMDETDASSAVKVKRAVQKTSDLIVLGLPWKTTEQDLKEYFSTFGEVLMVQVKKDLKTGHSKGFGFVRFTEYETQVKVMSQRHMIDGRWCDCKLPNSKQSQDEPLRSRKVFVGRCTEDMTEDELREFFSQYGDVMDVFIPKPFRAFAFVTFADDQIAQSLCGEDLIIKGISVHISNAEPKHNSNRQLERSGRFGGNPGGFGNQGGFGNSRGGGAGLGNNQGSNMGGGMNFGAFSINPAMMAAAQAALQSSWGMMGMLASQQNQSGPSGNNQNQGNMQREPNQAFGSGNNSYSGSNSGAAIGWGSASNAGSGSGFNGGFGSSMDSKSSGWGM

This test addresses TDP-43 (Homo sapiens, UniProt Q13148 1-414). Briefly: RNA Bind-n-Seq with designed 260-mer pool; 25 mM Tris-HCl, 150 mM KCl, 3 mM MgCl2, BSA (printed 500 mg/mL), 20 units/mL SUPERase IN; pH not stated; 500 nM RNA pool, 1 h, 4 C; TDP-43 5, 50, 500 nM; high values mean tight binding. The following applies: protein: recombinant; tags: SBP (GST cleaved off with PreScission; pGEX-GST-SBP). The gist of the method:
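The incubation lasted 1 h at 4 °C and used 500 nM of an in vitro-transcribed 260-nt 3′ UTR oligo pool with recombinant SBP-tagged TDP-43 at 5, 50 or 500 nM immobilized on streptavidin beads. It took place in 25 mM Tris-HCl, 150 mM KCl, 3 mM MgCl2, BSA and SUPERase IN. Bound RNA was washed, eluted with biotin, converted to cDNA, PCR-amplified and sequenced to give R, each oligo's normalized abundance in the bound sample divided by that in input. Two independent protein batches provided the duplicates.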
Consider B1, for which the binding signal is 2.22 R (bound/input frequency ratio).

B2: the binding signal was 0.718 R (bound/input frequency ratio).

On to B3, for which the binding signal was 0.765 R (bound/input frequency ratio).

For the molecule B4, the binding signal was 5.97 R (bound/input frequency ratio).

Take B5: the binding signal was 0.475 R (bound/input frequency ratio).

For the molecule B6, the binding signal was 0.462 R (bound/input frequency ratio).

In the case of B7, the binding signal was 0.257 R (bound/input frequency ratio).

Turning to B8, the binding signal was 1.48 R (bound/input frequency ratio).

On to B9, for which the binding signal is 0.157 R (bound/input frequency ratio).

For B10, the binding signal was 1.65 R (bound/input frequency ratio).

For B11, the binding signal is 0.455 R (bound/input frequency ratio).

Consider B12, for which the binding signal was 0.0389 R (bound/input frequency ratio).

As to B13, the binding signal was 1.03 R (bound/input frequency ratio).
